Compounds with a hit are over-represented: about 21% of the library has one in this group of screens.
Shiga toxin inh – A qHTS for Small Molecule Inhibitors of Shiga Toxin; Vero cells, Shiga toxin protein synthesis inhibition reporter; inhibition, % at 38.7 µM; 290,000 compounds, 9.2% hits; AID 2315, 2010; in the data active means inhibition mostly above about 28%, no sharp cut-off; inactive means mostly below about 43%
Pf growth 48h – Primary qHTS for delayed death inhibitors of the malarial parasite plastid, 48 hour incubation; P. falciparum luciferase growth in erythrocytes, 48 h; Potency, µM (series often up to 28.7 µM), actives largely listed as inhibitors; 310,000 compounds, 5.9% hits; AID 504832, 2011
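Here the parasites carry a stable luciferase gene and grow inside erythrocytes in Albumax-based RPMI medium with compound for one erythrocytic cycle. Activity is scored as loss of luminescent signal.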
CHX counter – Cycloheximide Counterscreen for Small Molecule Inhibitors of Shiga Toxin; cell reporter, cycloheximide protein synthesis inhibition counterscreen; max response, %; 300,000 compounds, 12% hits; AID 2314, 2010; in the data active means max response mostly above about 13%, no sharp cut-off; inactive means mostly below about 14%; further: read at 38.3 µM for the half of the compounds with a filed dose
AMA1 RON2 block – qHTS for Inhibitors of AMA1-RON; Towards Development of Antimalarial Drug Lead: Primary Screen | AlphaScreen AMA1-biotinylated RON2 peptide binding | Potency, µM (doses to about 58.2 µM), most hits filed as inhibitors | Plasmodium falciparum AMA1 (3D7) - RON2 peptide interaction | 360,000 compounds, 0.2% hits; further: nearly all actives have a fitted effect of over 45% in size
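AMA1 (3D7) with his tag at 25 nM final met compounds first, then biotinylated RON2 peptide at 25 nM; detection used donor plus acceptor beads, 10 µg/mL apiece, read by AlphaScreen after 30 min at room temperature.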
HCV inh – qHTS Assay for Inhibitors of Hepatitis C Virus (HCV); Huh7.5.1 HCVcc-Cre infection, luciferase reporter, 44 h; Potency, µM (doses to about 41.8 µM), hits mostly inhibitors; 340,000 compounds, 3.4% hits; AID 651820, 2012
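Infectious HCVcc-Cre (~0.5 moi) was added to cells just after compound, with cells seeded 4 h earlier at 1,000 per well. Luciferase activity after 44 h culture reported infection; substrate was incubated 15 min at room temperature before reading.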
Pf growth 96h – Primary qHTS for delayed death inhibitors of the malarial parasite plastid, 96 hour incubation | P. falciparum luciferase reporter growth, 96 h | Potency, µM (top dose mostly 28.7 µM), hits mostly inhibitors | 320,000 compounds, 6.9% hits
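Parasite growth measured via integrated firefly luciferase reporter in P. falciparum. Infected erythrocytes at 2% hematocrit, 0.05% parasitemia final were treated 96 hours at 37 C under 5% CO2, and luminescence was read.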
Of the large screens only hits and unclear results are named; the others gave an inactive call. Unless noted, the call rests on the fitted dose curve; in most records, active means well fitted curve in the direction sought with a large enough effect; inconclusive means small, poorly fitted or top-dose-only effect, or another doubt; inactive means no such curve, though single readings can be large; an effect the other way counts as inactive or inconclusive.

CC(C)c1ccccc1NC(=S)NC1CCCCC1	Pf growth 48h inconclusive, Pf growth 96h 4.65µM
COc1cc(OC)cc(C2=Nn3c(nnc3-c3ccccc3OC)SC2)c1	none (no result: Pf growth 48h, AMA1 RON2 block, HCV inh, Pf growth 96h)
Cc1cc(=O)[nH]c(-c2cccs2)n1	none
CC(C)=NNc1nc(-c2ccc([N+](=O)[O-])cc2)cs1	Shiga toxin inh 18, CHX counter 22
CCCCNC(=O)CSc1nc2ccc(Nc3nc(N4CCOCC4)nc(N4CCOCC4)n3)cc2s1	Pf growth 48h inconclusive, HCV inh inconclusive, Pf growth 96h 8.3µM
CC(NC(=O)Nc1ccc(Cl)cc1)c1ccccc1 (configuration not stated)	Pf growth 96h 10.4µM
Cc1ccc(-c2cc(N)n3nc(-c4ccc(C)cc4)cc3n2)cc1	none
O=C(CCc1ccc(F)c(F)c1)NC1CCCN(Cc2ccc(Cl)cc2)C1 (configuration not stated)	Pf growth 96h 9.28µM
O=C(Nc1ccc(C#Cc2ccccc2)cc1)C1CC1	Shiga toxin inh 51, CHX counter 44, HCV inh inconclusive
CNC(=S)NC1(C)CCS(=O)(=O)C1 (configuration not stated)	none
Cc1nc(-c2ccc(C(=O)Nc3ccc(F)cc3)cc2)cs1	Shiga toxin inh 75.2, CHX counter 35.3, HCV inh inconclusive
CC(=O)c1c(C)n(CCO)c2ccc(O)cc12	none (no result: Pf growth 96h)
CCOC(=O)C1Oc2ccccc2C(c2ccc(F)cc2)=C1C(=O)OC (configuration not stated)	none (no result: Pf growth 48h, Pf growth 96h)
O=C(Nc1ccc(S(=O)(=O)Nc2ccc(Cl)cc2)cc1)C1CCCO1 (configuration not stated)	HCV inh 22µM (no result: Pf growth 96h)
CC1(C)CC(=O)C2=C(C1)Nc1cc3c(cc1C2c1ccc2c(c1)OCO2)OCO3 (configuration not stated)	none (no result: Pf growth 48h)
COc1ccc(S(=O)(=O)N2CCN=C2SCc2cccc(C)c2)cc1	Pf growth 48h inconclusive, Pf growth 96h inconclusive
O=C(c1ccc(NS(=O)(=O)c2ccc3[nH]c(=O)[nH]c3c2)cc1)N1CCN(c2ccccc2O)CC1	Pf growth 96h inconclusive (no result: Shiga toxin inh, CHX counter)
O=C(CSc1nnc(-c2ccc(O)cc2)o1)Nc1cccc(O)c1	CHX counter 24.0, Pf growth 96h inconclusive
CCOC(=O)N1CCN(C(=O)CSc2ccc(-c3ccccc3OC)nn2)CC1	Pf growth 48h inconclusive, HCV inh inconclusive, Pf growth 96h 4.7µM
Cc1cc(C)n(-c2nc3ccccc3c(=O)n2OCC#N)n1	Shiga toxin inh 115, Pf growth 48h 1.3µM, CHX counter 38, HCV inh inconclusive, Pf growth 96h 0.37µM
CCCCn1c(N)c(N(CCOC)C(=O)CSc2nnc(-c3ccncc3)n2CCC)c(=O)[nH]c1=O	HCV inh inconclusive (no result: Shiga toxin inh, CHX counter)
CSc1ccccc1NC(=S)NC1CCCCC1	Pf growth 96h inconclusive
COc1ccccc1-c1c(C)nn2c(N3CCC4(CC3)OCCO4)cc(C)nc12	Pf growth 48h inconclusive, HCV inh inconclusive
O=C1/C(=N\S(=O)(=O)c2cccs2)C([n+]2cccc(Cc3ccccc3)c2)=C([O-])c2ccccc21	Pf growth 48h 1.65µM, Pf growth 96h 0.738µM
O=C(COC(=O)c1cc(Cl)ccc1O)Nc1cc(C(F)(F)F)ccc1N1CCOCC1	none (no result: Shiga toxin inh, Pf growth 48h, CHX counter, Pf growth 96h)
Cc1cc(C)c2nc(N(CCCN(C)C)C(=O)c3ccc(S(=O)(=O)N4CC(C)OC(C)C4)cc3)sc2c1 (configuration not stated)	Pf growth 48h inconclusive, HCV inh inconclusive, Pf growth 96h inconclusive (no result: Shiga toxin inh, CHX counter)
CCN(C(=O)CN1C(=O)S/C(=C\c2cccc(OC)c2)C1=O)C1CCS(=O)(=O)C1 (configuration not stated)	Pf growth 48h inconclusive, Pf growth 96h 8.28µM
O=C(Nc1c(F)cccc1F)c1cnc(N2CCN(c3ccccn3)CC2)c2ccccc12	Pf growth 48h inconclusive, HCV inh 13µM, Pf growth 96h inconclusive
N/C(=N\OC(=O)COc1ccc2ccccc2c1Br)c1cccnc1	Shiga toxin inh 103, CHX counter 16 (no result: AMA1 RON2 block, HCV inh)
CC(=O)Nc1ccc(NC(=O)c2cc(-c3ccc(C)c(C)c3O)n[nH]2)cc1	Pf growth 48h 12µM, CHX counter 29, Pf growth 96h 2.3µM
CCOc1ccccc1-c1noc(CCC(=O)NC2CCCCC2)n1	Pf growth 96h inconclusive
